RXFP1 antag – RXFP1 (human) relaxin receptor antagonism; Q9HBX9; activity change, negative = inhibition, % at 57.5 µM; 0.59% of 350,000 active; HEK293-RXFP1, relaxin-stimulated cAMP HTRF, 30 min; hits give low values; AID 1259400;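 active means activity change of -60% or lower, but not beyond a set lower limit; inconclusive means change between -60% and -40%, or beyond the set limit; inactive means change above -40%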; further: on the % scale 0 is the no-effect control and ±100 the full control effect
Target sequence (Q9HBX9 whole entry, looked up): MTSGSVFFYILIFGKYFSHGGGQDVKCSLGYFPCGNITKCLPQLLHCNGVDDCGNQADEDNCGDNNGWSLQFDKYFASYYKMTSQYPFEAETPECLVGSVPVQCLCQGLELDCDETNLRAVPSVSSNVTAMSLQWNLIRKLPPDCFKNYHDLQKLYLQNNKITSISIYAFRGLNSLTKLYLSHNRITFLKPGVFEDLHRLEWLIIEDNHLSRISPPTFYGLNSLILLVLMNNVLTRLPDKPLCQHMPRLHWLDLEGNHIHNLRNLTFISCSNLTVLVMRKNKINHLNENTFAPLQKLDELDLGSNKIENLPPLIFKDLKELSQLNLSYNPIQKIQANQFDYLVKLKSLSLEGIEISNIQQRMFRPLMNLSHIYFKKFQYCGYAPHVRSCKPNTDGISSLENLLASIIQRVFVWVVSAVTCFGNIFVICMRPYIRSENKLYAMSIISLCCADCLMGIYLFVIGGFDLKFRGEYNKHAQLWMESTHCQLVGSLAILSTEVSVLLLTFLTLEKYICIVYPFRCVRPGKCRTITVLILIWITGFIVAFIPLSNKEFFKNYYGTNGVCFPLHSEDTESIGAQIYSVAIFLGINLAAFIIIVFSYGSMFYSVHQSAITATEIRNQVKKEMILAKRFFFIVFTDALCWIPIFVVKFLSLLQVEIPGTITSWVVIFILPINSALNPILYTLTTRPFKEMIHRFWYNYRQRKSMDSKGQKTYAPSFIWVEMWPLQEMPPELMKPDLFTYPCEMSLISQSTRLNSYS
RXFP1 ag – agonists of human relaxin receptor RXFP1; Q9HBX9; HEK293T-RXFP1 cAMP TR-FRET, 30 min; response scale: percent of porcine relaxin response, buffer zero; Potency, µM (series often up to 57.5 µM), for the others: at the highest dose activation, usual class: activators; 0.3% of 370,000 active; active means well fitted activation curve with a large enough effect; inconclusive means small, poorly fitted or top-dose-only effect; further: potency means the concentration at half of the fitted maximal effect; on the % scale 0 is the no-effect control and ±100 the full control effect; nearly all actives have a fitted effect of over 60% in size
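HEK293 cells stably expressing RXFP1, treated 30 min at 37C with compounds plus PDE4 inhibitor Ro 20174; cAMP measured by HTRF TR-FRET. Normalized to buffer and 29 nM porcine relaxin; EC50 by Hill fit.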
gsp agonist – activates gsp, the McCune-Albright syndrome mutation; gsp mutant cells, cAMP HTRF, 30 min; Potency, µM (highest dose often 76.9 µM), inactives show top-dose activation (cAMP increase), hits mostly activators; 0.13% of 340,000 active; active means well fitted activation curve with a large enough effect; inconclusive means small, poorly fitted or top-dose-only effect, or another doubt; inactive means no such curve, though single readings can be large or run the other way; cell line not stated here;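 further: phosphodiesterase inhibitor Ro 20-1724 added with compounds to block cAMP breakdown; potency means the concentration at half of the fitted maximal effect; nearly all actives have a fitted effect of over 60% in size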
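Cells stably selected in G418 were plated at 2000/well, grown 16-24 hr, then given compounds in DMSO with the PDE inhibitor […] (300 uM solution added) for 30 min at 37C; cAMP was read by HTRF.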
pAkt inh – blocks phosphorylation of Akt; Neuro2A IGF-stimulated pAkt S473 HTRF, 20 min; hits give low values; activity change, % for hits at 50 µM; AID 651550; 0.32% of 360,000 active; in the data active means activity change below about -80%; inconclusive means mostly about -51% to -80%; further: on the % scale 0 is the no-effect control and ±100 the full control effect
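Single-point screen (50 µM final compound) in Neuro2A cells stimulated 20 min with 6 nM IGF at 37 deg C. After lysis, Ser473-phosphorylated Akt read by HTRF (ex 330 nm, em 615/665 nm) as the 665/615 ratio.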
gsp antagonist – gsp mutant antagonism; Potency, µM (doses to about 76.9 µM), inactives show at the top dose activity change, negative = inhibition, hits mostly inhibitors; gsp-mutant cells, cAMP HTRF, 30 min; 0.4% of 340,000 active; calls by dose curve; cell line not stated here;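 further: intracellular cAMP measured with PDE inhibitor Ro 20-1724 present during compound exposure; potency means the concentration at half of the fitted maximal effect; on the % scale 0 is the no-effect control and ±100 the full control effect; nearly all actives have a fitted effect of over 65% in size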
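Cells in G418 medium, seeded 16-24 h, 37C; buffer exchange to DPBS + 1 mM CaCl2, 0.5 mM MgCl2, 0.05% BSA; cpds in DMSO + […] (300 uM stock), 30 min 37C; HTRF cAMP detection.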
* marks the source's active call; other numbers are inactive results; i = inactive; ? = inconclusive; nt = not tested or not shown; ! = not active in a repeat; [ ] = remark or other dose. A selection: hits, their analogues and other compounds. The true share with any hit is near 1.2%.

SMILES	RXFP1 antag	RXFP1 ag	gsp agonist	pAkt inh	gsp antagonist
COc1ccccc1/C=C/C=N/n1c(-c2ccccc2)n[nH]c1=S	-5	-2%	-2%[15.4 µM]	i	-9%
Cc1ccc(NC(=O)CSc2ncnc3ccccc23)cc1S(=O)(=O)N1CCCCC1	1	4%	-13%[15.4 µM]	i	?
CC1=NNC(=O)/C1=C\c1cn(-c2ccccc2)nc1-c1ccc(F)cc1	-61*	0%	-9%[15.4 µM]	i	-2%
ON=C(c1ccccc1)c1ccc2c3c(cccc13)CC2	-106*	nt	4%	i	nt
CN(C)CCCNC(=S)N(Cc1cccs1)Cc1cc2cc3c(cc2[nH]c1=O)OCCO3	-63*	1%	?	i	2%
Cc1ccc(C)c(N2CCN(C(=O)c3cc4ccc5cccnc5c4[nH]3)CC2)c1	-33	4%	nt	nt	nt
O=C(CCS(=O)(=O)c1ccc(Br)cc1)Nc1ccc2c(c1)OCO2	10	0%	6%	i	0%
COc1ccccc1CNC(=O)CSc1ncc2c(n1)-c1ccc(Cl)cc1N(Cc1ccccc1)S2(=O)=O	7	4.5µM*	nt	nt	nt
Cc1cc(/C=N\NC(=O)c2cccs2)c(C)n1-c1ccc2ncccc2c1	-3	-1%	26%	i	40µM*
Cc1cc(Cl)ccc1NC(=O)CN1C(=O)COc2ccc(S(=O)(=O)Nc3ccccc3)cc21	nt	3%	nt	nt	nt
CS(=O)(=O)c1nc(-c2ccccc2)cc(C(F)(F)F)n1	-106*	1%	0%[15.4 µM]	i	18%
Cc1ccc(O)c(NC(=O)CCS(=O)(=O)c2nc(-c3cccs3)cc(C(F)(F)F)n2)c1	-30	6%	nt	nt	nt
COc1cc(C=C2CCC/C(=C\c3ccc(O)c(OC)c3)C2=O)ccc1O	-95*	nt	nt	nt	nt
CCOC(=O)C(=O)CCc1ccccc1	-6	nt	nt	nt	nt
COCCNC(=S)N1CCN(c2nc(-c3ccc(F)cc3)cs2)CC1	-2	0%	6%	i	?
Cc1cccc(C)c1NC(=O)CSc1nnc(-c2ccco2)c(-c2ccco2)n1	-68*	0%	9%[15.4 µM]	i	-9%
CC(=O)OCC1=C(C(=O)O)N2C(=O)[C@@H](NC(=O)CSc3ccncc3)[C@H]2SC1	-92*!	2%	-7%[15.4 µM]	i	10%
COc1ccc(OCC(=O)NNc2c3ccccc3nc3ccccc23)cc1	-38	-1%	-10%	i	32µM*
Cc1ccc(C(C)OC(=O)C2(C)CCC(C(=O)O)C2(C)C)cc1 (centres undefined)	-7	nt	nt	nt	nt
COc1ccc(-n2ncc(N(C)n3cccc3)c(Cl)c2=O)cc1	-9	-1%	-1%	-115%*	8%[15.4 µM]
CCOC(=O)C1C(=O)Oc2ccc3ccccc3c2C1C1CCOC1=O (centres undefined)	nt	0%	-5%	i	50µM*
O=C1c2cccnc2C(=O)N1Cc1ccc(F)cc1S(=O)(=O)NCc1ccco1	16	25µM*	?	nt	4%
CC(C)(CNS(C)(=O)=O)SCc1ccc(Cl)cc1	11	4%	14%	i	11%
CCCCOCCCNc1ncnc2c1[nH]c1ccccc12	-3	-3%	0%	i	7.9µM*
CC1=CC(C)(C)N2C(=O)C3(C(C#N)=C(N)OC4=C3C(=O)CCC4)c3c(C)c(C)cc1c32 (centres undefined)	-3	0%	18%	i	4%
SMILES	RXFP1 antag	RXFP1 ag	gsp agonist	pAkt inh	gsp antagonist
COc1c(Cl)cc(C(=O)N(Cc2ccc(C)o2)C2CCS(=O)(=O)C2)cc1Cl (centres undefined)	nt	-1%	nt	nt	nt
Fc1cccc(Cl)c1CNc1n[nH]c(-c2ccco2)n1	-17	0%	nt	nt	nt
COc1ccc(CCNC(=O)CCn2c(=O)c3ccccc3n(Cc3ccccc3F)c2=O)cc1OC	nt	6%	nt	nt	nt
Cc1cc(O)c(C(C)C)cc1NC(=S)Nc1cc(C(C)C)c(O)cc1C	-15	nt	-1%	i	28µM*
CN(C)CCCN(C(=O)c1ccc2ccccc2c1)c1nc2cc3c(cc2s1)OCO3	-61*	0%	-56%	i	6%
CC(NC(=O)c1ccc(S(=O)(=O)N(C)C)cc1)c1ccccc1 (centres undefined)	-4	0%	4%	-90%*	-4%
CCOC(=O)c1cnc2ccc(OCC)cc2c1NCc1ccccc1	nt	8%	24%	i	14µM*
Cc1onc(-c2ccccc2)c1-c1csc(N/N=C/c2ccccc2Cl)n1	?	-1%	-2%	i	2%
O=C1CC(Sc2nnc(-c3ccccc3O)o2)C(=O)N1c1ccccc1 (centres undefined)	11	12%	-1%	i	-10%
CCn1c(SCc2ccc(F)cc2Cl)nc(=O)c2c(C(=O)OC)cc(C3CC3)nc21	-84*	0%	nt	nt	nt
CN(C(=O)COc1ccccc1C(=O)NCCOc1ccccc1)c1ccccc1	-28	2%	-18%	i	35µM*
CCCC(=O)C1=C(c2cccc(OC)c2)N(C(=O)CCC)n2c(C)nnc2S1	-10	1%	nt	nt	nt
COc1cc(-c2noc(-c3ccc(N4CCOCC4)c([N+](=O)[O-])c3)n2)cc(OC)c1OC	nt	1%	nt	nt	nt
O=C(Nc1ccsc1C(=O)O)c1cccc(Oc2ccccc2)c1	-80*	10%	22%[15.4 µM]	i	?
COc1cc(OC)c(NC(=O)CCCn2nc(C)c3sc4ccccc4c3c2=O)cc1Cl	-18	11%	nt	nt	nt
COc1ccc(N2C(=O)CC(Cc3ccccc3)C2=O)cc1 (centres undefined)	9	2%	-1%	-89%*	12%
COc1ccc2oc(=O)c(-c3csc(Nc4ccc(O)cc4)n3)cc2c1	-39	-3%	0%	i	25µM*
Cc1cccc(NS(=O)(=O)c2cc([N+](=O)[O-])ccc2C)n1	-62*	4%	2%[15.4 µM]	i	8%
Cc1ccc2nc(-c3ccc(NC(=O)CN(c4ccccc4C)S(C)(=O)=O)cc3)sc2c1	-6	4%	?	-107%*	-9%
CC(=O)N[C@@H](CO)C(=O)N[C@@H](CC(=O)O)C(=O)N[C@@H](CCCCN)C(=O)N1CCC[C@H]1C(=O)O	-10	nt	nt	nt	nt
OC[C@H]1O[C@@H](OCCc2ccc(O)cc2)[C@H](O)[C@@H](O)[C@H]1O	-6	nt	nt	nt	nt
O=C(Nc1nnc(Cc2ccccc2)s1)c1cccs1	-2	11%	7%	-82%*	5%
CCC(C)NS(=O)(=O)c1ccc(OC)c(Cl)c1Cl (centres undefined)	4	2%	-9%	-122%*	-19%
O=Nc1c(-c2c(O)[nH]c3cc(Br)ccc23)[nH]c2ccccc12	nt	0%	nt	i	20µM*
Cc1cccc(NC(=O)c2cccc(NC(=O)Cc3cccs3)c2)c1	-107*	0%	19%	i	-12%
Cc1c(C(=O)N(C)Cc2ccccc2)sc2nc(-c3ccc(F)cc3)cn12	-68*	4%	nt	nt	nt
CCc1cccc(NC(=O)CCCn2nc(C)c3c(C)n(-c4ccccc4)nc3c2=O)c1	-66*	0%	13%	i	-13%

Compound activity: PubChem, National Center for Advancing Translational Sciences (NCATS)
